According to the supplement of paper PMC10105736:
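Further: HEK293T cells with Epo stimulation, STAT-responsive firefly luciferase reporter, fold induction versus unstimulated cells divided by the larger fold induction of two negative controls lacking either bait or prey.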

Chain of cpa (chain, as listed by the source): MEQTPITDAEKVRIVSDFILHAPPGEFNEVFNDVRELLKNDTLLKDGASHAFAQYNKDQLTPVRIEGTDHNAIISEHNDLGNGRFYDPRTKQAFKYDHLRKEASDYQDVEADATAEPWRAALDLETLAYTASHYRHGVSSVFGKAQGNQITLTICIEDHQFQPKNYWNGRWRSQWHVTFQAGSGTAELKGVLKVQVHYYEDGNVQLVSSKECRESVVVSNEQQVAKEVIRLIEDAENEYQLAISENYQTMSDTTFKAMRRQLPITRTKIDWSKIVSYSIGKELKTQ

What follows are substances tested on cpb (assay: MAPPIT interaction score (arbitrary units); higher = stronger binary interaction signal, active = hit call of the paper). Details: MAPPIT configuration: N-C; pair source set: Lit-BM-16;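 active = MAPPIT score above the 99th percentile of random reference set scores in the same batch; inactive = at or below it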.
Experimental: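 MAPPIT in HEK293T cells: Drosophila bait and prey ORFs (from the FlyBi ORF collection) were co-transfected in quadruplicate, with two wells stimulated by erythropoietin. Interaction-dependent JAK-STAT activation was read out with a STAT-responsive firefly luciferase reporter. Positive calls use the 99th percentile of random reference set (RRS) scores within each batch […]. Batches Dvs01 and Dvs02 used the N-N configuration and Dvs04 the N-C configuration. Pairs come from FlyBi screens, CuraGen, DPiM, Finley Y2H, Lit-BM-16, Lit-BS-16 and RRS.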
cpa was tested, and the MAPPIT interaction score was 4.39 (active).

Same assay, conditions: MAPPIT configuration: N-N; pair source set: Lit-BM-16
With cpa the MAPPIT interaction score was 6.04 (active).
